Test results: ChEMBL document CHEMBL1201862, “PubChem BioAssay data set” (2004)
The campaign covered roughly 300,000 compounds. About 3,700 (1.2%) were called active. Another 20% or so got no clear call; they are omitted. No cut-off for these calls is given here. The full list was thinned out, with actives kept by preference.

System: HEK293
Test: qHTS for Inhibitors of binding or entry into cells for Lassa Virus. [Related pubchem assays (depositor defined):AID463114, AID540249]
Format: functional, Homo sapiens
Settings: read-out: Potency

SMILES	AC50
C[C@@H]1O[C@@H](O[C@H]2C[C@@H](O)[C@]3(CO)[C@H]4[C@H](O)C[C@]5(C)[C@@H]([C@@H]6COC(=O)C6)CC[C@]5(O)[C@@H]4CC[C@]3(O)C2)[C@H](O)[C@H](O)[C@H]1O [DIHYDROOUABAIN]	1580 nM (active)
